Results on eleven compounds are retold here after ChEMBL document CHEMBL3988442, “University of Dundee, Small-Polar-MMV Screening Library” (2021).

Structures are written as SMILES. For some of these results: Measured potencies and affinities stand elsewhere.

What all share (parameters): scale not given: direction of the effect not stated beside the values
The target in assay [1] is Protein translocase subunit SecA (Escherichia coli (strain K12)) (UniProt P10408). Nature of the assay: Assay to Identify E. coli SecA ATPase Inhibitors. Conditions: 30 µM. Type of assay: functional.
In assay [2] the target is T1, Ubiquitin-activating enzyme e1, putative (Leishmania donovani (strain BPK282A1)) (UniProt E9BSI1).
T1 sequence (whole entry): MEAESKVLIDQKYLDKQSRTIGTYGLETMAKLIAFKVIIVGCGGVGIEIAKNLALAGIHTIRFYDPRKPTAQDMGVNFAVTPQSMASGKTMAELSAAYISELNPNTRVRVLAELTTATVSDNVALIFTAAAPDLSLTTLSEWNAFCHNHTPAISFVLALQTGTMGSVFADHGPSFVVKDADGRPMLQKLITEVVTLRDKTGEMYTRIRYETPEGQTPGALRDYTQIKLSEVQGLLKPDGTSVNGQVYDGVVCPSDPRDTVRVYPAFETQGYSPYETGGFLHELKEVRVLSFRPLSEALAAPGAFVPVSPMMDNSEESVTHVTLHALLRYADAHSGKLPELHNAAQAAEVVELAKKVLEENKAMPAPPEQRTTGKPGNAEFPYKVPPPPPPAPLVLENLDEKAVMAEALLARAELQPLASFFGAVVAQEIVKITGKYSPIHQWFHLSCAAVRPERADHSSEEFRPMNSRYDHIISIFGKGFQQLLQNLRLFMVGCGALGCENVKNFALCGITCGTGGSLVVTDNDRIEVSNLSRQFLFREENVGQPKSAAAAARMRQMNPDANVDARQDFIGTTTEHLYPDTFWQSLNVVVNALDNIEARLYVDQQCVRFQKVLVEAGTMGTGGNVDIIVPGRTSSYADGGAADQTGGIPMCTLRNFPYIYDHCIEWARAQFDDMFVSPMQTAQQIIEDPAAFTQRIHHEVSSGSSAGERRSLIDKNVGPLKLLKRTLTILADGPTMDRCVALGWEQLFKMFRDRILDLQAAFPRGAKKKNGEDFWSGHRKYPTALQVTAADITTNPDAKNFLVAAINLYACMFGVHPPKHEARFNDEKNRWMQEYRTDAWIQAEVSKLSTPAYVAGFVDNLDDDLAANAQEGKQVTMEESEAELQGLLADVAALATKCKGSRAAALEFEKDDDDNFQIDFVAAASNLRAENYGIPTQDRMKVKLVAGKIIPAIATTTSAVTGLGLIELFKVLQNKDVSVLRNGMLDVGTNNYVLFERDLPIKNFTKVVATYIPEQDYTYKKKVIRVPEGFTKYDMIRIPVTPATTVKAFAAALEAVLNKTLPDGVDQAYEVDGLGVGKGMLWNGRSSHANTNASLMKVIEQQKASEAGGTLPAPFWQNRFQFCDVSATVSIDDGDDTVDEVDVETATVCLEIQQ
Nature of the assay: Leishmania donovani Ubiquitin Activating Enzyme (LdE1). Type of assay: functional. Conditions: 30 µM.

Assay [3] has as its target AMP-activated protein kinase, AMPK (Homo sapiens) (UniProt P54646+O43741+P54619+Q9UGJ0+Q9Y478+Q13131+Q9UGI9). The assay can be described thus: AMP-dependent Kinase enzyme assay. An in vitro enzyme assay that detects ADP turnover that is directly proportional to AMPK activity. This uses naive AMPK that is activated during the assay with MK-8722. Type of assay: functional. The settings on record: 30 µM.

Assay [4] has as its target Sialic acid-binding Ig-like lectin 9 (Homo sapiens) (UniProt Q9Y336). Nature of the assay: Hs-Siglec9 ALPHAscreen SOP 20170721. Conditions: 10 µM. (In general: Bead proximity is the source of the signal in Alpha formats.)
The next assay concerns Trypanosoma cruzi. The assay can be described thus: Trypanosoma cruzi phosphomannomutase and mannose-1-phosphate guanylyltransferase assay. Type of assay: functional. The settings on record: 10 µM.
Assay [5] deals with T2, Arginase-2, mitochondrial (Homo sapiens) (UniProt P78540).
T2 sequence (whole entry): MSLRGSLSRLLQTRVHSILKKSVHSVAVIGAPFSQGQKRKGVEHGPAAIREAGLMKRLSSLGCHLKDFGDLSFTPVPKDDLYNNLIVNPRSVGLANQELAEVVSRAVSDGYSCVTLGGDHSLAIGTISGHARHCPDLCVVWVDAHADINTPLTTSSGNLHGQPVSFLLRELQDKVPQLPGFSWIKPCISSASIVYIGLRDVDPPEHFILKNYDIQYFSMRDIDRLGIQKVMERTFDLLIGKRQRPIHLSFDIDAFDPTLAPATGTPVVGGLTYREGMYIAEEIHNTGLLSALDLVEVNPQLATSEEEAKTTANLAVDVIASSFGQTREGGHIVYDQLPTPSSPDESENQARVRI
The assay can be described thus: in vitro enzyme assay to detect the production of urea directly proportional to the activity of Arginase II. Also: in the data most compounds retested in dose-response had high values. Type of assay: functional. The settings on record: 33.3 µM.

The target of assay [6] is T3, Proteasome subunit beta (Trypanosoma cruzi) (UniProt O96673).
T3 sequence (whole entry): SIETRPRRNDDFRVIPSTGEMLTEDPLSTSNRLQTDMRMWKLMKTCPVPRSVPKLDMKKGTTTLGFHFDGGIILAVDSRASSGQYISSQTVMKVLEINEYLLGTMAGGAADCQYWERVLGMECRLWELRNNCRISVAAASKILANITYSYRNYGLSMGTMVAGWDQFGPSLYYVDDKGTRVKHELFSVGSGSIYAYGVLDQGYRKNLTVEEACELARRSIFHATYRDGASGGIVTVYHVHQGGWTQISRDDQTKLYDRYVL
The assay can be described thus: Trypanosoma cruzi proteasome chymotrypsin-like activity (TcProtChymo) assay. Also: in the data most compounds retested in dose-response had high values. Type of assay: functional. Conditions: 9.37 µM.

Another assay is filed under the species Homo sapiens. The assay can be described thus: To identify inhibition of the IFN signalling (Jak-Stat) pathway via expression of an eGFP reporter gene under the control of an IFN-stimulated response element (ISRE) containing MxA promoter. Type of assay: functional. The settings on record: 30 µM. In general terms: Reporter assays use an easily measured gene product as a stand-in for the process of interest.

Assay [7] concerns the target T4, Tyrosyl-tRNA synthetase, putative (Trypanosoma cruzi (strain CL Brener)) (UniProt Q4DSP6).
T4 sequence (whole entry): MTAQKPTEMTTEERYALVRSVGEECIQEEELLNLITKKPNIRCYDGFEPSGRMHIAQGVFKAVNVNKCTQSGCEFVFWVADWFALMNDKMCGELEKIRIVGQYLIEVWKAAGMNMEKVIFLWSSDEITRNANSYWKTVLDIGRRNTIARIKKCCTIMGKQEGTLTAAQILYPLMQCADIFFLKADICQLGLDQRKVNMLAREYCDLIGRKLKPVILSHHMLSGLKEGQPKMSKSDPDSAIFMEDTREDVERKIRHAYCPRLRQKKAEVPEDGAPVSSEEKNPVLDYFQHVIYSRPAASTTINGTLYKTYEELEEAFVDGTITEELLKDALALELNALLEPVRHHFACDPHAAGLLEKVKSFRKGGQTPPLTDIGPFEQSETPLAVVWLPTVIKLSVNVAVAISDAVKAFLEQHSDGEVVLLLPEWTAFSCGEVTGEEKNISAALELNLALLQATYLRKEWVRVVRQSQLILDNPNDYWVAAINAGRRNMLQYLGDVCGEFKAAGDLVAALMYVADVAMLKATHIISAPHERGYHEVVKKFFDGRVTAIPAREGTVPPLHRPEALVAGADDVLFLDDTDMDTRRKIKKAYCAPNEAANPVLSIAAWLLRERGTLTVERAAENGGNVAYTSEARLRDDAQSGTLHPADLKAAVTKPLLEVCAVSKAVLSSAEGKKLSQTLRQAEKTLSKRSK
Nature of the assay: Trypanosoma cruzi tyrosyl tRNA synthetase (TcYRS) _High Tyrosine SOP. Also: in the data most compounds retested in dose-response had high values. Type of assay: functional. The settings on record: 30 µM.

For assay [8], the target named is T4, Tyrosyl-tRNA synthetase, putative (Trypanosoma cruzi (strain CL Brener)). Nature of the assay: Trypanosoma cruzi tyrosyl tRNA synthetase (TcYRS) SOP. Type of assay: functional. Conditions: 30 µM.
The target of assay [9] is Chromo domain-containing protein 1 (Saccharomyces cerevisiae (strain ATCC 204508 / S288c) (Baker's yeast)) (UniProt P32657). Nature of the assay: ScCHD-1 Enzyme Inhibition Assay. Also: in the data most compounds retested in dose-response had high values. Type of assay: functional. Conditions: 30 µM.
Chain of Chromo domain-containing protein 1 (Saccharomyces cerevisiae (strain ATCC 204508 / S288c) (Baker's yeast)) (P32657 whole entry, the tested form may be a part): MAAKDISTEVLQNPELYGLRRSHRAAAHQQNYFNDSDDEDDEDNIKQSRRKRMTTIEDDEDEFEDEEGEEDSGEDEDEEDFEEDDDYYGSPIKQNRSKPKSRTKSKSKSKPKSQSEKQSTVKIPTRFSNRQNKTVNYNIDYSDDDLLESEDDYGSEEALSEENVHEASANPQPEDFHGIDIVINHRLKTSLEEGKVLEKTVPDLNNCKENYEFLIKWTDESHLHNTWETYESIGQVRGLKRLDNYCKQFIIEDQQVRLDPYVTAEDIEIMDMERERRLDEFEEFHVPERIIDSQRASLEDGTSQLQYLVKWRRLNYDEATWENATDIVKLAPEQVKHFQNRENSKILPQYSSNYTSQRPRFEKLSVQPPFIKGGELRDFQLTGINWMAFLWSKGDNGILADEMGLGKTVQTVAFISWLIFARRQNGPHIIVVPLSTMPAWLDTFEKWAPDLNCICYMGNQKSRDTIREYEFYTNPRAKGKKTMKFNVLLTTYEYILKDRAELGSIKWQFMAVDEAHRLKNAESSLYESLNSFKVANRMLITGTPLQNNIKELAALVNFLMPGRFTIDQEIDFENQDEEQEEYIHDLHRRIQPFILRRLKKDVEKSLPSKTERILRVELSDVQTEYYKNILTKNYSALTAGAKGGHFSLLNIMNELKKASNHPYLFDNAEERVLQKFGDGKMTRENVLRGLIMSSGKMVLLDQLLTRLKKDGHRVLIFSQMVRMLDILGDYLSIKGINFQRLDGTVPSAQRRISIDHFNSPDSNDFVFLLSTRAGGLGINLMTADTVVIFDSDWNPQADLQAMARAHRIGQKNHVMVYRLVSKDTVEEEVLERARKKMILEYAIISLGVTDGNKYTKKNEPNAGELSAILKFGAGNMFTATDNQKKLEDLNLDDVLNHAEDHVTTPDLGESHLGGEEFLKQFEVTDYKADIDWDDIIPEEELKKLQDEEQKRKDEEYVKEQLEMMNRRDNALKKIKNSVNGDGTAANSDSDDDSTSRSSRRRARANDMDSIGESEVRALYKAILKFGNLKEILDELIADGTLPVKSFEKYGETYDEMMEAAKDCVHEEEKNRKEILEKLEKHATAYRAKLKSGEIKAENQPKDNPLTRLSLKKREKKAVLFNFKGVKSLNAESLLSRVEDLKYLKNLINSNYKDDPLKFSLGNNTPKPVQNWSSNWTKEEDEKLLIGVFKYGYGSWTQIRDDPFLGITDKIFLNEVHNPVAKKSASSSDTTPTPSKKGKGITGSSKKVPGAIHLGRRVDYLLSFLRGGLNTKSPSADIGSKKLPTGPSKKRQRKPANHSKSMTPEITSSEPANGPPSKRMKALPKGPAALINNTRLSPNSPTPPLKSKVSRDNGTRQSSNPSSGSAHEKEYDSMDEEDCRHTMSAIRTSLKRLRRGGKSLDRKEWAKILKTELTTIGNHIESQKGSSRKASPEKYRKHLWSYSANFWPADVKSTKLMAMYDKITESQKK

Chain of Sialic acid-binding Ig-like lectin 9 (Homo sapiens) (Q9Y336 whole entry): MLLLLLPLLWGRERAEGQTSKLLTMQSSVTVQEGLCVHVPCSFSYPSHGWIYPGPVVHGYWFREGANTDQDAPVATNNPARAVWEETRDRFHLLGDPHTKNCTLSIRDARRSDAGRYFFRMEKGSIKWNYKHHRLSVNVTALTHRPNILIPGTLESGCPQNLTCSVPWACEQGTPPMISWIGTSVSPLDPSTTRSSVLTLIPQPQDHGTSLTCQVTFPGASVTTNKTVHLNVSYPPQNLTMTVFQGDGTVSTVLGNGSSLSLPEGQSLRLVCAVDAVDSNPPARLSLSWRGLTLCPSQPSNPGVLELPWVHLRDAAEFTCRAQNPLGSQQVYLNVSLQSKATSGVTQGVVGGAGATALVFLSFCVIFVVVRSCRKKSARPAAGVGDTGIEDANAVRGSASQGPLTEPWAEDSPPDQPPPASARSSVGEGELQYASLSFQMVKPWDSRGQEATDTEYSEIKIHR
Chain of Protein translocase subunit SecA (Escherichia coli (strain K12)) (P10408 whole entry): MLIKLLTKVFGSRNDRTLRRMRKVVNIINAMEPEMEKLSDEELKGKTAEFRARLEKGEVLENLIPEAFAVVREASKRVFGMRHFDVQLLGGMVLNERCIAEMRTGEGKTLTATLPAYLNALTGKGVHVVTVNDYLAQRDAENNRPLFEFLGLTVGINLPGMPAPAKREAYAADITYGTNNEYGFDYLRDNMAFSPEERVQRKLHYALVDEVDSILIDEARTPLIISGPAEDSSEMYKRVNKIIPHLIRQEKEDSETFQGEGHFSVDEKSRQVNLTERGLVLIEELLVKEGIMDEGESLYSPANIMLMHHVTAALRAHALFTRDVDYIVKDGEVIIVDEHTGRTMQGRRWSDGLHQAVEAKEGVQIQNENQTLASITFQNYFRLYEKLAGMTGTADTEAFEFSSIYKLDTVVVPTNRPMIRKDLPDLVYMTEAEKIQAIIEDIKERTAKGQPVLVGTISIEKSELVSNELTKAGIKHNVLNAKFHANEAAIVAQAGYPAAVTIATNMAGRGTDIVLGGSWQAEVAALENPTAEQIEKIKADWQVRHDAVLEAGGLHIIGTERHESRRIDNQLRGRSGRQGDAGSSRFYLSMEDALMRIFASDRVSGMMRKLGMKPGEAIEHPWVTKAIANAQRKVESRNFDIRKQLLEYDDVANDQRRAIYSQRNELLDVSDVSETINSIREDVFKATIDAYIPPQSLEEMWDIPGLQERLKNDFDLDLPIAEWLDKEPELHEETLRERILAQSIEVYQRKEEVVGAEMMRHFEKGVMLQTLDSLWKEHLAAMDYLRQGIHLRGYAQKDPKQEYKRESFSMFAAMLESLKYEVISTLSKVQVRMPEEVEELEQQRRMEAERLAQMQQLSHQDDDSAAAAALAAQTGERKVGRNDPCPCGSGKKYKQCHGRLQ

Turning to `CN1CC2(COCCN(C(=O)c3ccco3)C2)OCC1=O` (stereo unspecified), the Percent Effect in assay [1] is -5.81%; in assay [2], 2.67%; in assay [3] it was -0.919%; in assay [4], -3.45%; in the assay on Trypanosoma cruzi, -5.99%; in [5], -55.4%. Further, the Percent Effect is 0.513% in assay [6]; -7.28% in the assay listed under Homo sapiens; -3.12% in assay [7]; -2.5% in [8]; -2.77% in [9].

Take `CO[C@H]1CO[C@@]2(CCCN(C(=O)C3=CCCCC3)C2)C1`: the Percent Effect in assay [1] was -5.62%; in assay [2] it was 13.3%; in assay [3] it was 1.22%; in [4], -1.82%; with Trypanosoma cruzi, 1.35%; in [5] it was -47.5%. For the same compound, the Percent Effect in [6] is 8.03%; in the assay listed under Homo sapiens, 0.996%; in assay [7] it was 3.12%; in assay [8], 2.5%; in assay [9], -8%.

As for `Cc1nc(CNC(=O)NCC(O)c2ccc(F)c(F)c2)cs1` (stereo unspecified), the Percent Effect in assay [1] is -1.38%; in assay [2], 10.8%; in assay [3] it was 1.17%; in assay [4], -3.81%; with Trypanosoma cruzi it was 3.25%; in [5], -3.51%. Moreover, the Percent Effect was 16.3% in [6]; 23.3% in the assay filed under Homo sapiens; 7.92% in assay [7]; 18.3% in assay [8]; -5.03% in assay [9].

Consider `CCn1cc(CN2CCCC(CO)(CCc3ccccc3)C2)c(C)n1` (stereo unspecified), for which the Percent Effect in assay [1] is -3.86%; in assay [2], 8.11%; in [3], -1.51%; in [4] it was 28.3%; in the assay on Trypanosoma cruzi it was 5.18%; in assay [5] it was 18.1%. Further, the Percent Effect in assay [6] was 12.1%; in the assay filed under Homo sapiens it was -7.2%; in assay [7], 0%; in assay [8], 11.1%; in [9] it was -12.5%.

Turning to `CCN(CC)CC1CN(CCc2ccccc2)Cc2nccn2C1` (stereo unspecified), the Percent Effect is -3.63% in [1]; -2.74% in [2]; 1.1% in [3]; 4.51% in assay [4]; 3.77% in the assay with Trypanosoma cruzi; -1.6% in assay [5]. Moreover, the Percent Effect in assay [6] is 1.28%; in the assay filed under Homo sapiens it was 2.5%; in assay [7] it was 7.29%; in assay [8] it was 8.64%; in [9] it was -0.569%.

For the compound `O=C1CC[C@H]2[C@H](CCN2C(=O)C2CCCO2)N1CCN1CCCC1` (stereo partly specified), the Percent Effect was 1.49% in [1]; 1.33% in assay [2]; 6.35% in assay [3]; -1.83% in [4]; 0.393% in the assay with Trypanosoma cruzi; -3.7% in [5]. The Percent Effect is 10.7% in assay [6]; -5.66% in the assay filed under Homo sapiens; 2.12% in assay [7]; 0% in assay [8]; -4.01% in [9].

Turning to `CN1CCOC(CNCc2cccc(OCc3ccccn3)c2)C1` (stereo unspecified), the Percent Effect in [1] was -5.11%; in [2], 5.06%; in assay [3], -8.27%; in [4] it was 12.2%; in the assay on Trypanosoma cruzi, 3.87%; in assay [5], -1.9%. The Percent Effect is -4.18% in assay [6]; -5.19% in the assay listed under Homo sapiens; 7.39% in [7]; 11.4% in [8]; -2.11% in assay [9].

With `COc1cccc(CN2C[C@@H]3COC[C@]3(COCc3ccncc3)C2)c1`, the Percent Effect in [1] was -5.26%; in [2], 8.11%; in [3], 5.1%; in [4] it was -1.02%; with Trypanosoma cruzi it was 6.94%; in [5] it was -4.14%. Also, the Percent Effect was 14.6% in [6]; 5.58% in the assay listed under Homo sapiens; 2.16% in assay [7]; 10.3% in assay [8]; -0.65% in assay [9].

On to `O=C(NCC1CC1)[C@H]1CC[C@@H]2[C@@H](CCN2Cc2ccoc2)O1`, for which the Percent Effect is -9.56% in [1]; 16.2% in [2]; -3.1% in [3]; 26% in [4]; 4.99% in the assay on Trypanosoma cruzi; 3.23% in [5]. Moreover, the Percent Effect in assay [6] is 4.72%; in the assay filed under Homo sapiens, -7.7%; in assay [7], 4.3%; in assay [8], 6.17%; in assay [9] it was -12.2%.

For the compound `O=C(c1cccs1)N1CCC(O)(CN2CCc3ccccc3C2)C1` (stereo unspecified), the Percent Effect in assay [1] was -1.45%; in assay [2] it was 4.05%; in assay [3], 0.49%; in [4], 2.19%; with Trypanosoma cruzi it was -4.74%; in assay [5] it was 5.34%. Besides, the Percent Effect was 11.7% in [6]; 7.61% in the assay filed under Homo sapiens; 2.15% in assay [7]; 3.9% in assay [8]; -12.6% in assay [9].

Regarding `O=C(Cn1nc(-c2ccc(F)cc2)oc1=O)Nc1ccccc1`, the Percent Effect in assay [1] is 0.224%; in assay [2], 21.1%; in assay [3], -0.861%; in assay [4], -9.34%; in the assay on Trypanosoma cruzi, 3.01%; in assay [5] it was -2.3%. The Percent Effect in [6] is 21.6%; in the assay filed under Homo sapiens, 7.21%; in assay [7], 6.37%; in [8], 21.9%; in assay [9], -11.6%.
